Consider 107 compounds from PubChem BioAssay AID590 (National Center for Advancing Translational Sciences (NCATS), 2007).

In all, about 59,000 compounds went through this assay and about 6,500 (11%) were called active. Roughly 15% stayed inconclusive and do not appear here. Cut-off read from the data, not from the text of the source: active = max dye-equivalent concentration above about 10 nM; inconclusive = mostly about 1.1 nM to 9.6 nM; inactive = weaker than that. This excerpt belongs to a sample that is enriched for actives.

This assay can be described thus: qHTS Assay for Spectroscopic Profiling in A350 Spectral Region. As to conditions: Compound autofluorescence, 340/450 nm, Alexa 350 dye-equivalents; active compounds read high. (qHTS replaces the single test concentration by a dilution series.)
Take `Cc1nc2nc(COc3ccccc3)[nH]n2c(=O)c1Cc1ccccc1`: the max dye-equivalent concentration result was “inactive”.
As to `CCOC(=O)c1c(-n2cnnn2)sc(C)c1C`, the max dye-equivalent concentration entry is “inactive”.
As to `COc1cc2nc(N3CCN(C(=O)[C@@H]4CCCO4)CC3)nc(N)c2cc1OC`, the max dye-equivalent concentration was 830 nM (active).
In the case of `CC(=O)OC(C(=O)NC1CCCCC1)c1ccccc1` (configuration not stated), the max dye-equivalent concentration result is “inactive”.
The entry for `CC(=O)NCCc1ccc(S(=O)(=O)N(C)C2CCS(=O)(=O)C2)cc1` (configuration not stated) is “inactive”.
As for `CCOC(=O)c1cc(-c2nnc(-c3cc(OC)c(OC)c(OC)c3)o2)c(C)nc1C`, the figure is 18 nM (active); as for `COc1ccc(OC)c(NC(=O)Cn2c(=O)oc3ccccc32)c1`, “inactive”; as for `Cc1ccccc1-c1nc(N(C)Cc2ccco2)c2ccccc2n1`, “inactive”.
For `COC(=O)c1nc(NC(=O)c2ccc(Cl)cc2)n[nH]1`, the max dye-equivalent concentration entry was “inactive”.
With `CC1(C)S[C@@H]2[C@@H](NC(=O)[C@@H](N)c3ccccc3)C(=O)N2[C@H]1C(=O)O`, the max dye-equivalent concentration is 44 nM (active).
The entry for `Cc1cc(=O)oc(C)c1C(=O)NC1CC(C)(C)NC(C)(C)C1` is “inactive”.
The entry for `COCCn1c(C)cc(C(=O)CSc2ncnc3sc4c(c23)CCC4)c1C` is “inactive”; for `C[N+](C)(CCCCCC[N+](C)(C)CCCN1C(=O)c2cccc3cccc(c23)C1=O)CCCN1C(=O)c2cccc3cccc(c23)C1=O` it is 260 nM (active); for `CCCCOc1ccccc1/C=c1/sc2nc(-c3oc4ccccc4c3C)nn2c1=O` it is “inactive”.
As for `CC1=C(C(=O)Nc2ccc(Cl)cc2)C(c2ccco2)NC(=O)N1` (configuration not stated), the entry is “inactive”.
For `CCOc1ccccc1N=C1NC(=O)CS1`, the max dye-equivalent concentration entry was “inactive”.
As for `CNC(=O)c1nnn(-c2ccccc2)c1C(=O)NC`, the entry is “inactive”.
As for `Cc1c(NC(=O)c2cccnc2)c(=O)n(-c2ccccc2)n1C`, the entry is “inactive”; as for `CC(=O)c1c(N2CCOCC2)nc(=S)n(-c2cc(C)ccc2C)c1C`, “inactive”.
As for `COCCCn1c2nc3ccccc3nc2c2c(=O)n(Cc3ccc(Cl)cc3)c(C)nc21`, the figure is 380 nM (active).
For `CCc1nnc(NS(=O)(=O)c2ccc(NS(=O)(=O)c3ccccc3)cc2)s1`, the max dye-equivalent concentration result was “inactive”.
The figure for `CCOC(=O)c1cc(-c2ccc(Cl)s2)nc2c1c(C)nn2C` is 240 nM (active); for `CCN(CC)P(=O)(/C(Cl)=C\Nc1c(C)n(C)n(-c2ccccc2)c1=O)N(CC)CC` it is “inactive”; for `Cn1cccc1C(=O)Nc1nccs1` it is “inactive”.
In the case of `O=C(Cn1nnc(-c2ccccc2)n1)NCc1ccc2c(c1)OCO2`, the max dye-equivalent concentration result is “inactive”.
In the case of `O=C(CSc1nnc(-c2ccco2)n1CC1CCCO1)c1ccccc1` (configuration not stated), the max dye-equivalent concentration entry is “inactive”.
As for `C/C(O)=C\c1nc(=O)c2c(C)cc(C)nc2n1-c1ccccc1`, the figure is 44 nM (active); as for `O=C(/C=N/O)Nc1ccccc1`, “inactive”.
As for `CC(=NC1CCN(Cc2ccccc2)CC1)c1c(O)[nH]c(=O)[nH]c1=O`, the entry is “inactive”; as for `CC1(C)CCCC2=C1CC1C(=O)N(c3ccccc3)C(=O)C1C2` (configuration not stated), “inactive”.
The entry for `O=C(c1csnn1)N1CCC[C@@]2(CCN(c3cccc(-c4ccccc4)c3)C2)C1` is “inactive”; for `N=c1n(Cc2ccc(Cl)cc2)c2ccccc2n1CC(O)c1ccco1` (configuration not stated) it is 11 nM (active); for `C=C(C)Cn1c(SCC(=O)NCc2ccco2)nc2sc3c(c2c1=O)CCC3` it is “inactive”.
As for `CCc1c(C)nc(N2CCN(Cc3ccccc3)CC2)[nH]c1=O`, the max dye-equivalent concentration entry was “inactive”.
`CCC(C)NC(=O)C1CCC(=O)N1Cc1ccc(C)cc1` (configuration not stated): the max dye-equivalent concentration entry was “inactive”.
`COc1ccccc1CNC(=O)C1CCN(S(C)(=O)=O)CC1`: the max dye-equivalent concentration result is “inactive”.
As for `Cc1cc(C)n(-c2nc(SCC(=O)N3CCCC3)c3c4c(sc3n2)CCCC4)n1`, the entry is “inactive”; as for `O=c1c(-c2cc(F)cc(F)c2)nc2cnc(Oc3ccccc3)nc2n1C[C@H]1CCCO1`, 15 nM (active).
The entry for `O=C(N1CCOCC1)N(Cc1ccccc1)c1ccccn1` is “inactive”.
The entry for `O=P(O)(CP(=O)(c1ccccc1)c1ccccc1)c1ccccc1` is “inactive”.
Take `CCN(CC)C(=O)CSc1nnc(-c2cnccn2)n1-c1ccc(C)cc1`: the max dye-equivalent concentration entry was “inactive”.
As for `c1ccc2c(CNn3cnnc3)cccc2c1`, the entry is “inactive”.
The figure for `COc1ccc(-c2c3c(=O)n(C)c(=O)n(C)c3cn2-c2cccc(OC)c2)cc1` is 14 nM (active); for `COc1ccc(/C(O)=C2/C(=O)C(=O)N(CCCN(C)C)C2c2ccccc2)cc1OC` (configuration not stated) it is “inactive”.
Consider `O=S(=O)(NCc1ccccc1Cl)c1cnc[nH]1`, for which the max dye-equivalent concentration entry was “inactive”.
The entry for `Cc1cccc2cc(CN(Cc3cccs3)C(c3nnnn3C3CCCC3)C(C)C)c(=O)[nH]c12` (configuration not stated) is “inactive”; for `CC1(CCC(=O)OC2CCCCC2)OCCO1` it is “inactive”; for `CS(=O)(=O)N(CC(=O)NCc1ccco1)c1ccc2c(c1)OCO2` it is 29 nM (active).
As for `S=c1[nH]nc(SCc2ccccc2Cl)c2[nH]cnc12`, the entry is “inactive”; as for `CS(=O)(=O)N(C(=O)NC(=O)NC1CCS(=O)(=O)C1)C1CCCCC1` (configuration not stated), “inactive”; as for `CCc1nnc(NC(=O)c2c(O)c3c([nH]c2=O)CCCC3)s1`, “inactive”.
As for `CSCCC(NS(=O)(=O)/C=C/c1ccccc1)C(=O)N1CCC(C)CC1` (configuration not stated), the entry is “inactive”.
Turning to `CC(CN1CCCCC1)OC(=O)c1ccccc1Cl` (configuration not stated), the max dye-equivalent concentration result is “inactive”.
For the compound `O=S(=O)(c1ccc(Sc2nnc3ccccn23)nc1)N1CCOCC1`, the max dye-equivalent concentration entry is “inactive”.
As for `O=C(CSc1nnc(Cc2ccccc2)n1-c1ccccc1)N1CCOCC1`, the entry is “inactive”.
The entry for `c1cnc(NC2C3CC4CC(C3)CC2C4)nc1` (configuration not stated) is “inactive”; for `Nc1ccc(SCCN2C(=O)c3ccccc3C2=O)cc1` it is “inactive”; for `O=C1c2ccccc2C(=O)N1c1ccccc1S(=O)C(F)(F)F` (configuration not stated) it is “inactive”.
As for `CCN(CC)C(=O)CSc1nnc(-c2cccc(OC)c2)o1`, the entry is “inactive”.
In the case of `Cn1cccc1C(=O)N1CCC[C@@]2(CCN(Cc3nccs3)C2)C1`, the max dye-equivalent concentration entry was “inactive”.
`COCCNc1cc(-c2c(C)noc2C)ncn1`: the max dye-equivalent concentration was 14 nM (active).
The entry for `COC(=O)c1sc(=S)n(-c2ccccc2)c1N` is “inactive”.
The entry for `O=C(Oc1ccc(-c2nc(-c3ccccn3)no2)cc1)c1ccccc1` is “inactive”; for `CN(C)CCNC(CC(=O)Nc1ccc(Cl)c(Cl)c1)C(=O)O` (configuration not stated) it is “inactive”; for `C=CCn1c(SCn2nnc3ccccc3c2=O)nnc1-c1ccc(Cl)cc1` it is “inactive”.
The entry for `COc1cccc(-c2cc(NCCc3c[nH]c4ccc(OC)cc34)ncn2)c1` is “inactive”.
Consider `N#CC1=C(N)C(C#N)(C#N)[C@H](c2ccsc2)[C@H]2COCC=C12`, for which the max dye-equivalent concentration was 17 nM (active).
As for `Cc1cc(C(=O)OCC(=O)c2c(N)n(C)c(=O)n(C)c2=O)c(C)o1`, the entry is “inactive”; as for `O=C(C1CCCO1)N(Cc1ccccc1)c1ccccc1` (configuration not stated), “inactive”.
The entry for `O=C(NCCCCO)C(F)(F)C(F)(F)C(F)(F)C(=O)NCCCCO` is “inactive”; for `CC(C)NS(=O)(=O)c1ccc(CCC(=O)N2CCOCC2)cc1` it is “inactive”.
As for `COC(=O)c1cccc(NC(=O)CN2CCC(NC(=O)c3cc(OC)c(OC)c(OC)c3)CC2)c1`, the entry is “inactive”.
`COCCn1nnnc1C(c1cc2ccc(OC)cc2[nH]c1=O)N1CCc2ccccc2C1` (configuration not stated): the max dye-equivalent concentration was 18 nM (active).
The entry for `Cc1ccc(C)c(S(=O)(=O)N2CC(=O)Nc3ccccc32)c1` is “inactive”.
As for `Cc1ccc(S(=O)(=O)N2CCC(C(=O)OCC(=O)N3CC(=O)Nc4ccccc43)CC2)cc1`, the max dye-equivalent concentration entry is “inactive”.
The figure for `CN1CCN(S(=O)(=O)c2ccc3[nH]cc(C(=O)O)c(=O)c3c2)CC1` is 12 nM (active).
As for `O=C(Nc1nsc(-c2ccccc2)n1)c1ccncc1`, the entry is “inactive”.
The entry for `COc1ccc(Br)c2c1C[C@H](C(=O)O)CC2` is “inactive”; for `CC1Cc2cc(/C(O)=C3\C(=O)C(=O)N(CCN4CCOCC4)C3c3ccccc3F)ccc2O1` (configuration not stated) it is “inactive”.
For `CC(=O)N1CCN(c2ccc(NCc3ccc(C(C)C)cc3)cc2)CC1`, the max dye-equivalent concentration entry was “inactive”.
With `COc1ccc(OC)c(CNC(=O)C2CCCN(c3nc4ccccc4o3)C2)c1` (configuration not stated), the max dye-equivalent concentration entry is “inactive”.
As to `O=C(O)[C@@H](S)[C@H](S)C(=O)O`, the max dye-equivalent concentration result was “inactive”.
As for `CCc1nc2ccccc2n(CCOCCOCCn2c(=O)c(CC)nc3ccccc32)c1=O`, the figure is 45 nM (active).
As for `CC(C)CCNC(=O)CN(C(=O)Cn1nnc(-c2ccc(F)cc2)n1)C1CCCC1`, the entry is “inactive”.
As for `COCCNc1ncnc2ccc(-c3ccccc3CN(C)C)cc12`, the entry is “inactive”.
Regarding `COCCCNC(=O)C1CC(=O)N(c2ccc(C)cc2)C1` (configuration not stated), the max dye-equivalent concentration result was “inactive”.
As for `COc1ccccc1C(=O)n1nc(-c2ccccc2)nc1N`, the entry is “inactive”.
As for `CC(C)(C)n1nnnc1C(c1cccs1)N(Cc1cccnc1)CC1CCCO1` (configuration not stated), the entry is “inactive”; as for `COc1ccc(OCCCC(=O)Nc2nnc(C3CCCO3)s2)cc1` (configuration not stated), “inactive”.
The entry for `COc1ccc(C(=O)NCc2cn3ccccc3n2)cc1` is “inactive”; for `Cc1cc(NC(=O)CCC(=O)N(c2ccccc2)C(C(=O)NC2CCCC2)c2ccncc2)no1` (configuration not stated) it is “inactive”.
Regarding `COCCNC(=O)c1ccccc1-c1nc(-c2ccccc2Cl)no1`, the max dye-equivalent concentration result is “inactive”.
As for `CCOC(=O)CCC(=O)OCC(=O)NC(C)C1CC2CCC1C2` (configuration not stated), the entry is “inactive”; as for `O=C(Nc1cccnc1)c1ccc2c(c1)OCO2`, “inactive”.
The entry for `COCCCNC(=O)Cn1cc(C(=O)C2CC2)c2ccccc21` is “inactive”.
The entry for `ClC(Cl)(Cl)C(N1CCN(c2ccccc2)CC1)N1CCN(c2ccccc2)CC1` is “inactive”.
`O=C(O)c1cccc(S(=O)(=O)NCCO)c1`: the max dye-equivalent concentration result was “inactive”.
As for `CCOC(=O)CNC(=O)c1nn(-c2cccc(OC)c2)c(=O)c2ccccc12`, the entry is “inactive”; as for `Cc1ccc(S(=O)(=O)N(C)CC(=O)NC2CCCC2)cc1`, “inactive”.
As for `CS(=O)(=O)N(Cc1nc2sc3c(c2c(=O)[nH]1)CCCC3)C1CCCCC1`, the figure is 44 nM (active); as for `COc1ccccc1CCn1c(=O)c(-c2cn(C)c3ccccc23)nc2cncnc21`, “inactive”; as for `CCS(=O)(=O)N1CCCC(C(=O)NCCCN(C)Cc2ccccc2)C1` (configuration not stated), “inactive”.
The entry for `O=S(=O)(N1CCOCC1)N1CCN(c2ccccc2F)CC1` is “inactive”; for `Cc1cccc2cc(C#N)c(N3CCCC3)nc12` it is 37 nM (active).
Regarding `O=C(NCc1cccnc1)c1cn(-c2ccccc2)nc1-c1cccs1`, the max dye-equivalent concentration entry was “inactive”.
For `COc1ccc(OC)c2c(N)c(C#N)c(C(F)(F)C(F)(F)F)nc12`, the max dye-equivalent concentration is 150 nM (active).
Turning to `O=C(O)CCC(=O)N(Cc1cccs1)Cc1cccs1`, the max dye-equivalent concentration result is “inactive”.
